Cycloheximide cs: counter-screen hit for Shiga toxin inhibitors, cycloheximide; cell reporter, cycloheximide protein synthesis inhibition counterscreen; max response, %; 300,000 tested, 12% active; AID 2314; in the data active means max response mostly above about 13%, no sharp cut-off; inactive means mostly below about 14%; further: read at 38.3 µM for the half of the compounds with a filed dose; 0% is about no effect
Shiga inhibitor: inhibitors of Shiga toxin in Vero cells | Vero cells, Shiga toxin protein synthesis inhibition reporter | inhibition, % at 38.7 µM | 290,000 tested, 9.2% active | AID 2315; in the data active means inhibition mostly above about 28%, no sharp cut-off; inactive means mostly below about 43%; further: 0% is about no effect
Pf growth 96h: P. falciparum growth inhibition at 96 hour, primary screen for plastid delayed-death inhibitors. P. falciparum luciferase reporter growth, 96 h. Potency, µM (doses to about 28.7 µM), for the others: top-dose activity change, negative = inhibition, hits mostly inhibitors. 320,000 tested, 6.9% active; further: potency means the concentration at half of the fitted maximal effect; on the % scale 0 is the no-effect control and ±100 the full control effect
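Cell-based qHTS: luciferase-tagged P. falciparum in erythrocytes (2% hematocrit, 0.05% parasitemia final) incubated with compounds for 96 hours, 37 C, 5% CO2; luciferase detection reagent then added and luminescence measured.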
Lassa entry inh: blocks Lassa virus binding to or entry into cells. Potency, µM (doses to about 37.9 µM), for inactives: at the highest dose activity change, negative = inhibition, actives largely listed as inhibitors. 300,000 tested, 1.2% active. AID 540256. Lassa virus pseudotype entry inhibition, cell reporter; calls by dose curve; tested in HEK293 cells; further: potency means the concentration at half of the fitted maximal effect; on the % scale 0 is the no-effect control and ±100 the full control effect; nearly all actives have a fitted effect of over 50% in size
Pf growth 48h: P. falciparum growth inhibition at 48 hours (one generation) | P. falciparum luciferase growth in erythrocytes, 48 h | Potency, µM (highest dose often 28.7 µM), without a hit: at the top dose activity change, negative = inhibition, usual class: inhibitors | 310,000 tested, 5.9% active; further: potency means the concentration at half of the fitted maximal effect; on the % scale 0 is the no-effect control and ±100 the full control effect
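Luciferase-expressing parasites in RBCs, 2% Hct / 0.1% parasitemia final; RPMI 1640 + 0.5% Albumax; 37 C, 5% CO2, one generation; luminescence read-out, lower signal = inhibition.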
Marburg entry inh: inhibitors of Marburg virus binding or cell entry; Marburg virus pseudotyped entry inhibition, cell reporter; Potency, µM (titrated, usually from 37.8 µM), for the others: at the top dose activity change, negative = inhibition, usual class: inhibitors; 300,000 tested, 1.8% active; calls by dose curve; tested in HEK293 cells; further: potency means the concentration at half of the fitted maximal effect; on the % scale 0 is the no-effect control and ±100 the full control effect
An asterisk follows results filed as active; ? = inconclusive; · = not tested or not shown; [ ] = dose if it differs, or a comment. Sampled rows, rich in hits. Any-hit rate of the full collection: about 19%. Unless noted, the call rests on the fitted dose curve; in most records, active means well fitted inhibition curve with a large enough effect; inconclusive means small, poorly fitted or top-dose-only effect, or another doubt; inactive means no such curve, though single readings can be large or run the other way.

SMILES	Cycloheximide cs	Shiga inhibitor	Pf growth 96h	Lassa entry inh	Pf growth 48h	Marburg entry inh
COc1ccc(C(=O)Nc2ccc([N+](=O)[O-])cn2)cc1OC	16.1	-26.4	13.6%	0.5%	36.8%	2.5%
COC(=O)c1c(-c2c(Cl)cccc2Cl)noc1NC(=O)NN1CCOCC1	-2.3	-9.5	1.31µM*	0.9%[46.1 µM]	13.1µM*	2.5%[46.1 µM]
CCN1CCCC1CN(Cc1cc2cc(C)cc(C)c2[nH]c1=O)C(=O)Nc1ccccc1OC (stereo unspecified)	-0.5	-0.9	34.5%	10.1%	9.28µM*	?
COCCn1c(SCC(=O)Nc2cccc(S(N)(=O)=O)c2)nc2cc(Cl)ccc2c1=O	3.2	-9.7	?	5.6%	?	?
C#CC(CC)(CC)NC(=S)Nc1ccc(S(N)(=O)=O)cc1	12.4*	44.2*	9.0%	-4.4%	32.9%	23.5%
Cc1cc(=S)n(-c2ccccc2)n1C	15.5	39.2*	12.1%	-2.5%	0.0%	26.8%[46.1 µM]
COc1ccc(C)cc1NS(=O)(=O)c1cn(C)nc1C	-0.9	27.4	-46.2%[5.75 µM]	16.8%	7.1%	-2.3%[46.1 µM]
N/C(Cc1ccc([N+](=O)[O-])cc1)=N\OC(=O)Cc1ccccc1	10.6	-8.0	9.6%	-6.3%	16.2%	-2.1%
Cc1ccc(CNC(=O)CCCc2nc3ccccc3s2)cc1	-0.9	5.0	6.5%	?	-3.4%	?
C[N+]1(C)C2CCC1CC(OC(=O)c1c[nH]c3ccccc13)C2 (stereo unspecified)	·	·	6.01µM*	?	?	?
O=C(Nc1cccnc1)c1ccc(Oc2ccccc2)cc1	33.6*	37.7*	·	?	134.9%	14.1%
Cc1occc1-c1nnc(SCC(=O)N(C)CCC#N)n1N	-1.7	-8.8	-5.3%	10.9%	·	6.6%[46.1 µM]
CC(C)(C)C(=O)Nc1ccc(Cc2ccncc2)cc1	·	·	·	20.0%[46.1 µM]	·	-5.1%[46.1 µM]
COc1ccc(OC)c(-c2cc(C(=O)Nc3c(C)nn(Cc4ccc(C)cc4)c3C)no2)c1	·	·	·	4.3%[46.1 µM]	·	-19.4%[46.1 µM]
COc1ccccc1Nc1nc(N)nc(CSC(=S)N2CCN(c3ccccc3)CC2)n1	17.6	21.2	?	·	?	·
CCCSC1=C(C#N)C(c2cccs2)C(C(=O)Nc2ccccc2)=C(C)N1 (stereo unspecified)	4.6	12.4	10.3%	?	8.28µM*	?
C#CCOCCOCCOCCNc1nc(N2CCOCC2)nc(N2CCN(C(=O)[C@H](Cc3cc4ccccc4[nH]3)n3cc([C@@H](N)CC(C)C)nn3)CC2)n1	0.8	-13.6	4.15µM*	·	2.33µM*	·
Cc1c(C(=O)N/N=C/c2ccc(N(C)C)cc2)[nH]c2ccc(Cl)cc12	1.3	-0.9	1.85µM*	?	19.9%	-23.3%
O=C(NC1CCCC1)c1cccc2c1C(=O)c1ccc(N3CCCCC3)cc1S2(=O)=O	·	·	42.1%	·	-7.0%	·
CC(CN(C(N)=O)c1ccccc1O)C(=O)O (stereo unspecified)	-2.5	-6.6	·	-6.5%	6.5%	0.0%
CCOC(=O)c1ccc(NC(=S)NC(=O)COc2ccccc2)cc1	54.7*	-3.3	18.3%	0.2%	8.9%	3.3%
COc1ccccc1NC(=O)N(Cc1ccco1)Cc1cc2c(C)ccc(C)c2[nH]c1=O	-2.5	-3.4	27.7%	0.3%	?	0.7%
COc1ccc(-c2cn[nH]c2-c2ccc(OCc3ccccc3)cc2O)cc1OC	3.6	5.7	0.8%	?	8.28µM*	?
CC[n+]1oc(-c2ccccc2)cc1C	-6.3	1.6	3.3%	-10.3%[46.1 µM]	?	7.3%[46.1 µM]
CC(=O)Nc1ccc(-c2csc(NNC(=O)c3ccccc3)n2)cc1	13.2	25.3	-2.3%	·	19.1%	·
SMILES	Cycloheximide cs	Shiga inhibitor	Pf growth 96h	Lassa entry inh	Pf growth 48h	Marburg entry inh
O=[N+]([O-])c1ccc2c(c1)c(-c1ccccc1)nc1nncn12	-1.8	-5.4	52.2%	0.4%	-3.5%	?
O=c1c(Br)c(Br)cnn1-c1ccccc1	-8.7	-32.1	-2.5%	?	-27.9%	?
COCCCNC(=O)C(=O)N/N=C/c1ccc(OCC(=O)Nc2cccc(Cl)c2C)c(OC)c1	10.3	-19.4	13.3%	8.9%	10.2%	1.3%
O=C(Nc1ccc2c(c1)OCO2)c1cc(-c2ccc(O)cc2)on1	39.5*	106.0*	17.9%	6.4%[46.1 µM]	71.2%	7.94µM*
O=C(COC(=O)COc1ccc(Cl)cc1)NC1CCCCC1	-5.8	-3.3	39.3%	-3.8%	1.5%	-1.1%[46.1 µM]
CC(C)(C)c1cc(NC(=O)CSc2nncs2)n(-c2ccccc2)n1	-2.3	-9.3	42.4%	4.8%	1.5%	?
CCN(CC)S(=O)(=O)c1ccc(N2CCOCC2)c(NC(=O)C23CC4CC(CC(Cl)(C4)C2)C3)c1	0.6	-5.9	3.7µM*	?	8.28µM*	?
C/C=C(\C)C(=O)NCCN1C2=NC[C@H](Cc3ccccc3)N2C[C@H]1Cc1ccc(O)cc1	0.6	5.6	3.7µM*	·	-20.7%	·
CCOc1ccc(N(CC(=O)NC2CCCC2)C(=O)CSc2nnc(COc3ccccc3)o2)cc1	1.9	10.5	7.38µM*	-12.9%	·	?
COc1cc(SC)ccc1C(=O)Nc1ncc(C)s1	-6.6	8.9	22.9%	?	339.2%	1.46µM*
CCCCOc1ccc(C(=O)Nc2ccncc2)cc1	25.9*	94.5*	-11.1%	?	?	?
CCc1c2c(nc3ccc(OC)cc13)-c1nc3ccccc3c(=O)n1C2	21.0	45.5	·	·	·	·
COc1cc(SC)ccc1C(=O)Nc1ccccn1	33.9*	45.7	394.7%	?	190.1%	?
O=C(CCC1CCCN(C(=O)CCCc2ccccc2)C1)N1CCN(c2ccccn2)CC1 (stereo unspecified)	21.6*	50.6	?	·	?	·
NC(=O)C1=C[C@H](c2ccccc2)C[C@H](OCc2ccc(CO)cc2)O1	36.1*	27.4*	53.6%	·	20.9%	·
Cc1cnc(NC(=O)c2sc(Nc3ccccc3)nc2N)o1	28.2*	90.1*	8.4%	·	29.3%	·
O=C(CSc1nnc(-c2cccc(F)c2)o1)N1CCOCC1	5.7	-6.5	-17.3%	9.9%[46.1 µM]	-14.1%	8.5%[46.1 µM]
O=C1NCN(c2ccccc2)C12CCN(CCCC(c1ccc(F)cc1)c1ccc(F)cc1)CC2	-3.1	-7.1	3.7µM*	10.3µM*	1.9µM*	2.06µM*
CC[C@@]1(O)C(=O)OCc2c1cc1n(c2=O)Cc2cc3c([N+](=O)[O-])cccc3nc2-1	·	·	?	·	8.49µM*	·
CCOC(=O)c1sc(=S)n(-c2ccc(C)cc2)c1N	7.1	26.7	?	26.1%[46.1 µM]	?	?
COc1ccc(NC(=O)COC(=O)C23CC4CC(CC(NC(C)=O)(C4)C2)C3)cc1S(=O)(=O)N1CCOCC1	·	·	·	6.1%	·	16.3%
COc1cccc(NC(=O)CN2C(=O)NC(C)(CCC(C)C)C2=O)c1 (stereo unspecified)	-2.4	-6.8	17.0%	-0.7%	10.4µM*	0.0%[46.1 µM]
O=C1NCN(c2ccccc2)C12CCNCC2	4.4	2.4	?	0.0%	2.62µM*	0.1%
